The list is not random: actives were taken first. Their share in the collection is about 6%.
D1 antag = blocks dopamine activation of the human D1 receptor. 3.2% of 360,000 active. HEK293 TREx D1 cells, calcium flux, dopamine EC80; stronger effect = lower value. AID 504652. activity change, negative = inhibition, % at 10 µM; in the data active means activity change below about -30%
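Using tetracycline-induced force-coupled D1 Hek293 cells and a calcium dye, signals were followed for 180 s after compound, then for 180 s after EC80 dopamine, to detect inhibitors.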
D1 PAM = potentiators of human D1 dopamine receptor; HEK293 TREx D1 cells, calcium flux, dopamine EC20 potentiation; 0.036% of 360,000 active; P21728; potentiation, % at 10 µM; in the data active means potentiation above about 30%
D3 ag = activates the human D3 dopamine receptor. max activation, %. P35462. AID 652048. 0.58% of 410,000 active. D3R DiscoveRx beta-arrestin cells, luminescence, 90 min; in the data active means max activation above about 30%
Target sequence (P35462 whole entry, looked up): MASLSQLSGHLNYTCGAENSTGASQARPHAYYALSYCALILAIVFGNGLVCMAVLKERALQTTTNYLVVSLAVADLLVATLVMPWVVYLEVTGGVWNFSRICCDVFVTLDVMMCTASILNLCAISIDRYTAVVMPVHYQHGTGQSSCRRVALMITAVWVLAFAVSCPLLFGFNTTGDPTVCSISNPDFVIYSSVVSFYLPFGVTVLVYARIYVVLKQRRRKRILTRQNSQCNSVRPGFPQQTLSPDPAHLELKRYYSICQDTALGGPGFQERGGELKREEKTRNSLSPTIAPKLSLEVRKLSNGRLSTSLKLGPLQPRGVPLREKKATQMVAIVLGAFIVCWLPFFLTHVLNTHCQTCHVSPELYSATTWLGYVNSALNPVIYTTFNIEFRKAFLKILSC
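Agonist mode: compounds and dopamine controls were applied to plated cells for 90 min at 37 degrees C after an overnight attachment at 1500 cells/well. Luminescent read-out followed 30 - 60 minutes at room temperature with DiscoveRx detection reagent.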
D3 antag = blocks the human D3 dopamine receptor | AID 652054 | 2.5% of 360,000 active | max response, negative = inhibition, % | P35462 | D3R cells, DiscoveRx beta-arrestin luminescence, antagonist mode; stronger effect = lower value; in the data active means max response below about -50%; inconclusive means no clear call, values can overlap the other calls
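Cells expressing the human receptor were seeded at 1500 cells/well, incubated overnight at 37 degrees C in 5% CO2, then exposed to library compounds with dopamine controls for 90 minutes at 37 degrees C before luminescent detection.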
D1 ag = activates the human D1 dopamine receptor. HEK293 T-REx D1 cells, calcium flux, agonist mode. activation, % at 2 µM. 1% of 360,000 active; in the data active means activation above about 30%
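Inducible HEK293 T-REx D1 cells, force-coupled to calcium signalling, were plated at 4000 cells/well with tetracycline and held overnight at 30 C. After no-wash calcium dye loading, compound-evoked calcium rise over 180 s flagged agonists.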
Each line names hits and unclear results; the compound was inactive in the other large screens; ! = a repeat was not active.

CCOc1ccccc1C(=O)N1CCN(c2cccc(Cl)c2)CC1	none
COc1ccccc1N1CCN(Cc2cc(=O)n3ccsc3n2)CC1	none
CCOCc1c(C(=O)N2CCN(CCOc3ccc(Cl)cc3)CC2)oc2ccccc12	D3 ag 108.0
Cc1ccc(-c2cn3cccc(C)c3n2)cc1	none
COc1ccc2c(c1)C1(Nc3ccccc3-c3nc4ccccc4n31)C(=O)N2 (stereo not drawn)	D3 antag -59
CC(C)CN(CC(C)C)S(=O)(=O)N1CCC(C(=O)NCc2ccc(F)cc2)CC1	D1 antag -67
COCc1cc(C)nc(OCC(=O)N/N=C/c2ccc(C)cc2)c1C#N	D1 antag -57
Cc1ccc(Nc2ncnc3c2cnn3-c2ccccc2)c(C)c1	none (no result: D3 antag)
CN(C(=O)Cn1nc(Cc2cccnc2)c2ccccc2c1=O)c1cccc(C(F)(F)F)c1	none (no result: D3 antag)
CC1(C(=O)Nc2cccc(C#N)c2)CCN1C(=O)c1ccccc1CCc1ccccc1 (stereo not drawn)	none (no result: D1 antag, D1 PAM, D1 ag)
CN1C[C@H](C(=O)NC2(C)OC3(O)[C@@H]4CCCN4C(=O)[C@H](Cc4ccccc4)N3C2=O)CC2c3cccc4[nH]cc(c34)C[C@H]21 (stereo partly drawn)	D3 antag -57 (no result: D1 antag, D1 PAM, D1 ag)
COc1ccc(OC)c(C2CC(=O)c3c([nH]c(C(=O)OCc4ccc(C)cc4)c3C)C2)c1 (stereo not drawn)	none (no result: D3 antag)
O=C1Nc2ccc(Cl)cc2C12Nc1ccccc1-c1nnc(SCc3ccccc3F)nc1O2 (stereo not drawn)	D1 antag -44.9
O=C(CSc1nc2cc3ccccc3cc2[nH]1)Nc1cccc(C(F)(F)F)c1	none (no result: D3 antag)
C#CCOCCOCCOCCNc1nc(N2CCN(C(=O)CCCCCCCCCCNC(=O)Cn3cc(CCCCCN)nn3)CC2)nc(N2CCN(C(=O)CCCCCCCCCCNC(=O)[C@H](CO)n3cc(CCCCCN)nn3)CC2)n1	D1 ag 85
Cn1cnc([N+](=O)[O-])c1S(=O)(=O)Nc1ccccc1	none (no result: D1 antag, D1 PAM, D1 ag)
CC(=O)c1cccc(NC(=O)c2cccc(NC(=O)c3ccco3)c2)c1	none
Cc1nn(C)cc1/C=N/NC(=O)C1(O)c2ccccc2-c2ccccc21	D1 antag -34
Oc1ccc(C[C@H]2CN([C@@H](Cc3ccccc3)CN3CCCC3CN3C(=S)NC[C@@H]3Cc3ccccc3)C(=S)N2CCc2ccccc2)cc1 (stereo partly drawn)	none (no result: D1 antag, D1 PAM, D1 ag)
CCOc1cc(CNCCCN2CCOCC2)cc(Br)c1OCc1ccccc1Cl	D1 ag 66.7
Cc1cccc(C)c1NC(=O)CN(C)C(=O)c1ccc(-n2cncn2)c([N+](=O)[O-])c1	D3 antag -68.2
CSc1cccc(NS(=O)(=O)c2ccc3[nH]cc(C(=O)N4CCCC4)c(=O)c3c2)c1	none (no result: D3 antag)
Cc1cc(Br)ccc1SCC(=O)OCC(=O)NC(C)c1ccccc1 (stereo not drawn)	none
CCCCNC(=O)C1CCN(S(=O)(=O)c2ccc3c(ccn3CC)c2)CC1	none (no result: D3 antag)
COc1ccc(CNC(=O)C2CCCN(C(=O)c3cnn(-c4ccc(F)cc4)c3-n3cccc3)C2)cc1 (stereo not drawn)	none (no result: D3 antag)
Nc1nc(CN2CCN(c3ccccc3F)CC2)nc(N2CCCc3ccccc32)n1	D3 ag 32
Clc1ccc(COc2cccc(CNCc3ccncc3)c2)cc1	D3 ag 40
O=C(C1=C[C@@H](c2ccc(Br)cc2)C[C@@H](OCc2ccc(CO)cc2)O1)N1CCOCC1	none
COc1cc(Br)cc(/C=C/c2ccc3cccc(O)c3n2)c1O	none
O=C(O)CCN1CCc2ccccc2C1c1ccncc1 (stereo not drawn)	D3 antag -58
Cc1cc(C(=S)N2CCOCC2)c(C)n1-c1ccc(Cl)cc1	D1 antag -31
CCOCCCn1c(SCC(=O)Nc2cc(C)ccc2C)nc2c(oc3ccccc32)c1=O	none (no result: D3 antag)
O=C(N/N=C/c1cc(Cl)cc([N+](=O)[O-])c1O)C1CC1	D3 antag -57
C=CCOc1c(Br)cc(CNCCCN2CCOCC2)cc1OC	none
Cc1ccccc1OCCSc1nc(C)c(Cc2ccccc2)c(=O)[nH]1	none (no result: D3 antag)
NCCC[C@H](N)C(=O)O	none (no result: D1 antag, D1 PAM, D3 antag, D1 ag)
Cn1cc(-c2ccc(C(=O)Nc3cccc(Oc4ccccc4)c3)c3occc23)cn1	none (no result: D1 antag, D1 PAM, D1 ag)
COc1ccc(O)c(CN2CCN(C/C=C/c3ccccc3)CC2)c1	D3 antag -76.3
COc1ccc(Cl)cc1NC(=O)C(C)n1nnc2sc3c(c2c1=O)CCCC3 (stereo not drawn)	none (no result: D3 antag)
CCN(CC)CCCNC(=O)C1c2ccccc2C(=O)N(CCOC)C1c1ccc(F)cc1 (stereo not drawn)	none
O=C(C[n+]1cc(-c2ccc(Cl)cc2)n2c1CCC2)Nc1nc(-c2ccccc2)cs1	D1 antag -61
CCCCSc1nnc2c(n1)OC(C)N(C(C)=O)c1ccccc1-2 (stereo not drawn)	none (no result: D3 antag)
Cc1ccc(-n2c(SCC(=O)Nc3cccc(S(N)(=O)=O)c3)nc3ccccc32)cc1	D3 ag 44
CN(CCOc1ccccc1)CC(O)COc1ccccc1 (stereo not drawn)	D3 antag -74 (no result: D1 PAM)
CCN(CC)C(=O)c1[nH]cnc1C(=O)NCc1ccccc1	D3 antag -54 (no result: D1 antag, D1 PAM, D1 ag)
CCC1CN(C(=O)NCc2ccc(F)cc2)c2ccccc2O1 (stereo not drawn)	D1 antag -56!
CCOc1ccc(CNC(=O)CSc2nnc(C)c3c(C)n(-c4ccccc4)nc23)cc1	none (no result: D3 antag)
CCN1CCN(c2cc(N3CCc4ccccc4C3)c(F)cc2[N+](=O)[O-])CC1	D1 antag -40, D3 antag -79
Clc1ccccc1CNCCCSc1nnnn1-c1ccccc1	D1 ag 31 (no result: D3 antag)
O=[N+]([O-])c1cccc(S(=O)(=O)c2ccc(NCCOCCO)c([N+](=O)[O-])c2)c1	none
CN1CCN(c2ccc(C(F)(F)F)cc2NC(=O)Nc2ccccc2)CC1	D1 ag 73
COc1ccc(NC(=O)CO/N=C2\CCCc3nonc32)cc1	D3 antag inconclusive
CCOC(=O)c1ccc(CN(Cc2ccc(F)cc2)S(=O)(=O)c2ccc(F)cc2)cc1	none (no result: D3 antag)
Cn1cc(/C=C/c2cc[n+](C)cc2)c2cc(Cl)ccc21	none
CN1CCc2c(sc(NC(=O)c3ccc(S(=O)(=O)N4CCCC4)cc3)c2C(N)=O)C1	none
COc1ccccc1N1CCN(/N=C\c2sccc2C)CC1	D1 antag -43
O=C(CC1NCCc2ccccc21)Nc1ccc(Oc2ccccc2)cc1 (stereo not drawn)	D3 antag inconclusive
CN(CC1CCN(CCc2cccc(C(F)(F)F)c2)CC1)C(=O)c1ccc(F)cc1F	D3 antag -69.2

Compound activity from PubChem BioAssay.
